# Source: the supplement of paper PMC8728848
# About 410 targets per protein were measured; listed, in parts, are those with the strongest signals and a random draw of the rest.
# B1: Cohesin-marm-DC-ASGPR (protein)
# chain: LDITSHHHHHHDDLDAVRIKVDTVNAKPGDTVRIPVRFSGIPSKGIANCDFVYSYDPNVLEIIEIEPGDIIVDPNPDKSFDTAVYPDRKIIVFLFAEDSGTGAYAITKDGVFATIVAKVKEGAPNGLSVIKFVEVGGFANNDLVEQKTQFFDGGVNVGDTTEPATPTTPVTTPTTTDDLDAASSKFQRDLVTLRTDFSNFTSNTLAEIQALTSQGSSLQETIASLKAEVEGHKQELQAGASELQEHNKQKAHLGRCPHTCVCPSSFVCVPVHSEILLRVQQLVQDLNKLSCQVAILKNNATTERTCCPINWVEHQGSCYWFSRSGKTWPEAERYCQLENTHLVVINSREEQNFVQAHLGSAYTWMGLSDPEGVWKWVDGTDYSSGFQNWKPGQPDDWQGHGLGGGEDCAHFHPDGRWNDDVCQRSYHWVCEAGLTQASQDSHAS
# Experiments:
# Test in all cases: glycan array binding signal (z-score within array); higher = stronger binding
# Settings in all cases: glycan notation: IUPAC condensed, linker removed
# [1] = target: Fuc(a1-2)Gal(b1-4)GlcNAc(b1-2)[Fuc(a1-2)Gal(b1-4)GlcNAc(b1-4)]Man(a1-3)[Fuc(a1-2)Gal(b1-4)GlcNAc(b1-2)Man(a1-6)]Man(b1-4)GlcNAc(b1-4)GlcNAc
# Procedure, shortened: (§1)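 Negative Z-scores can be read as non-binding. The Z-score is calculated within each array and then averaged across arrays of one protein sequence at different concentrations or buffers and across linkers. Arrays, 3228 in all, were curated from the Consortium for Functional Glycomics database and kept only where the protein sequence was available.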
# [2] = target: Fuc(a1-2)Gal(b1-4)GlcNAc(b1-3)[Fuc(a1-2)Gal(b1-4)GlcNAc(b1-6)]GalNAc
# Procedure, shortened: as §1
# [3] = target: Fuc(a1-2)Gal(b1-4)GlcNAc(b1-6)GalNAc
# Procedure, shortened: as §1
# [4] = target: Fuc(a1-2)[Gal(a1-3)]Gal(b1-3)GlcNAc(b1-6)GalNAc
# Procedure, shortened: as §1
# [5] = target: Fuc(a1-2)[Gal(a1-3)]Gal(b1-4)GlcNAc
# Procedure, shortened: as §1
# [6] = target: Fuc(a1-2)[Gal(a1-3)]Gal(b1-4)GlcNAc(b1-2)Man
# Procedure, shortened: as §1
# [7] = target: Fuc(a1-2)[Gal(a1-3)]Gal(b1-4)GlcNAc(b1-3)[Fuc(a1-2)[Gal(a1-3)]Gal(b1-4)GlcNAc(b1-6)]GalNAc
# Procedure, shortened: as §1
# [8] = target: Fuc(a1-2)[GalNAc(a1-3)]Gal(b1-4)GlcNAc(b1-6)GalNAc
# Procedure, shortened: as §1
# [9] = target: Fuc(a1-2)[GalNAc(a1-4)]Gal(b1-4)GlcNAc
# Procedure, shortened: as §1
# [10] = target: Gal(a1-4)Gal(b1-4)GlcNAc(b1-2)Man(a1-3)[Gal(a1-4)Gal(b1-4)GlcNAc(b1-2)Man(a1-6)]Man(b1-4)GlcNAc(b1-4)GlcNAc
# Procedure, shortened: as §1
# Gal(b1-3)Gal = target: Gal(b1-3)Gal
# Procedure, shortened: as §1
# [11] = target: Gal(b1-3)GlcNAc(b1-6)[Gal(b1-3)]GalNAc
# Procedure, shortened: as §1
# [12] = target: Gal(b1-3)[Fuc(a1-4)]GlcNAc(b1-2)Man(a1-3)[Gal(b1-3)[Fuc(a1-4)]GlcNAc(b1-2)Man(a1-6)]Man(b1-4)GlcNAc(b1-4)[Fuc(a1-6)]GlcNAc
# Procedure, shortened: as §1
# [13] = target: Gal(b1-4)GlcNAc(b1-2)Man(a1-3)[Gal(b1-4)GlcNAc(b1-2)Man(a1-6)]Man(b1-4)GlcNAc(b1-4)GlcNAc
# Procedure, shortened: as §1
# [14] = target: Gal(b1-4)GlcNAc(b1-2)Man(a1-3)[GlcNAc(b1-4)][Gal(b1-4)GlcNAc(b1-2)Man(a1-6)]Man(b1-4)GlcNAc(b1-4)GlcNAc
# Procedure, shortened: as §1
# [15] = target: Gal(b1-4)GlcNAc(b1-2)[Gal(b1-4)GlcNAc(b1-4)]Man(a1-3)[GlcNAc(b1-4)][Gal(b1-4)GlcNAc(b1-2)[Gal(b1-4)GlcNAc(b1-6)]Man(a1-6)]Man(b1-4)GlcNAc(b1-4)GlcNAc
# Procedure, shortened: as §1
# [16] = target: Gal(b1-4)GlcNAc(b1-2)[Gal(b1-4)GlcNAc(b1-6)]Man(a1-6)[GlcNAc(b1-4)][Gal(b1-4)GlcNAc(b1-2)Man(a1-3)]Man(b1-4)GlcNAc(b1-4)GlcNAc
# Procedure, shortened: as §1
# [17] = target: Gal(b1-4)GlcNAc(b1-3)Gal(b1-4)GlcNAc(b1-3)Gal(b1-4)GlcNAc(b1-2)Man(a1-3)[Gal(b1-4)GlcNAc(b1-3)Gal(b1-4)GlcNAc(b1-3)Gal(b1-4)GlcNAc(b1-2)Man(a1-6)]Man(b1-4)GlcNAc(b1-4)GlcNAc
# Procedure, shortened: as §1
# [18] = target: Gal(b1-4)GlcNAc(b1-3)Gal(b1-4)GlcNAc(b1-3)Gal(b1-4)GlcNAc(b1-3)Gal(b1-4)GlcNAc(b1-2)[Gal(b1-4)GlcNAc(b1-3)Gal(b1-4)GlcNAc(b1-3)Gal(b1-4)GlcNAc(b1-3)Gal(b1-4)GlcNAc(b1-6)]Man(a1-6)[Gal(b1-4)GlcNAc(b1-3)Gal(b1-4)GlcNAc(b1-3)Gal(b1-4)GlcNAc(b1-3)Gal(b1-4)GlcNAc(b1-2)Man(a1-3)]Man(b1-4)GlcNAc(b1-4)[Fuc(a1-6)]GlcNAc
# Procedure, shortened: as §1
# [19] = target: Gal(b1-4)GlcNAc(b1-3)Gal(b1-4)GlcNAc(b1-3)Gal(b1-4)GlcNAc(b1-3)Gal(b1-4)GlcNAc(b1-3)Gal(b1-4)GlcNAc(b1-3)Gal(b1-4)GlcNAc(b1-2)Man(a1-3)[Gal(b1-4)GlcNAc(b1-3)Gal(b1-4)GlcNAc(b1-3)Gal(b1-4)GlcNAc(b1-3)Gal(b1-4)GlcNAc(b1-3)Gal(b1-4)GlcNAc(b1-3)Gal(b1-4)GlcNAc(b1-2)Man(a1-6)]Man(b1-4)GlcNAc(b1-4)GlcNAc
# Procedure, shortened: as §1
# Gal3S(b1-4)Glc6S = target: Gal3S(b1-4)Glc6S
# Procedure, shortened: as §1
# Gal6S(b1-4)GlcNAc6S = target: Gal6S(b1-4)GlcNAc6S
# Procedure, shortened: as §1
# GalNAc(a1-3)Gal = target: GalNAc(a1-3)Gal
# Procedure, shortened: as §1
# GalNAc(a1-3)GalNAc = target: GalNAc(a1-3)GalNAc
# Procedure, shortened: as §1
# GalNAc(b1-3)GalNAc = target: GalNAc(b1-3)GalNAc
# Procedure, shortened: as §1
# GalNAc(b1-4)GlcNAc = target: GalNAc(b1-4)GlcNAc
# Procedure, shortened: as §1
# [20] = target: GalNAc(b1-4)GlcNAc(b1-2)Man
# Procedure, shortened: as §1
# GalNAc(b1-4)GlcNAc6S = target: GalNAc(b1-4)GlcNAc6S
# Procedure, shortened: as §1
# GalNAc(b1-6)GalNAc = target: GalNAc(b1-6)GalNAc
# Procedure, shortened: as §1
# GlcA(b1-3)Gal = target: GlcA(b1-3)Gal
# Procedure, shortened: as §1
# [21] = target: GlcNAc(a1-4)Gal(b1-3)GlcNAc
# Procedure, shortened: as §1
binder,measurement,setting,value
B1,glycan array binding signal (z-score),[1],-0.267
same,glycan array binding signal (z-score),[2],-0.236
same,glycan array binding signal (z-score),[3],4.84
same,glycan array binding signal (z-score),[4],4.11
same,glycan array binding signal (z-score),[5],-0.282
same,glycan array binding signal (z-score),[6],-0.239
same,glycan array binding signal (z-score),[7],-0.22
same,glycan array binding signal (z-score),[8],4.32
same,glycan array binding signal (z-score),[9],4.11
same,glycan array binding signal (z-score),[10],-0.267
same,glycan array binding signal (z-score),Gal(b1-3)Gal,-0.286
same,glycan array binding signal (z-score),[11],-0.272
same,glycan array binding signal (z-score),[12],-0.265
same,glycan array binding signal (z-score),[13],-0.277
same,glycan array binding signal (z-score),[14],-0.308
same,glycan array binding signal (z-score),[15],-0.268
same,glycan array binding signal (z-score),[16],-0.307
same,glycan array binding signal (z-score),[17],-0.177
same,glycan array binding signal (z-score),[18],-0.272
same,glycan array binding signal (z-score),[19],-0.295
same,glycan array binding signal (z-score),Gal3S(b1-4)Glc6S,-0.141
same,glycan array binding signal (z-score),Gal6S(b1-4)GlcNAc6S,-0.295
same,glycan array binding signal (z-score),GalNAc(a1-3)Gal,4.28
same,glycan array binding signal (z-score),GalNAc(a1-3)GalNAc,-0.266
same,glycan array binding signal (z-score),GalNAc(b1-3)GalNAc,-0.307
same,glycan array binding signal (z-score),GalNAc(b1-4)GlcNAc,4.21
same,glycan array binding signal (z-score),[20],4.13
same,glycan array binding signal (z-score),GalNAc(b1-4)GlcNAc6S,4.56
same,glycan array binding signal (z-score),GalNAc(b1-6)GalNAc,-0.303
same,glycan array binding signal (z-score),GlcA(b1-3)Gal,-0.309
same,glycan array binding signal (z-score),[21],-0.3
